# Test results published in PubChem BioAssay (NCATS).
# Results filed as inconclusive are left out. A call without a number means that no potency is given here. The source made the active and inactive calls. Unless noted, the call rests on the fitted dose curve; in most records, active means well fitted curve in the direction sought with a large enough effect; inconclusive means small, poorly fitted or top-dose-only effect, or another doubt; inactive means no such curve, though single readings can be large; an effect the other way counts as inactive or inconclusive.
# Columns and labels:
# [1] = qHTS assay for small molecule antagonists of retinoid X receptor alpha signaling (AID 588546; active means well fitted inhibition curve with a large enough effect in the signal ratio, with a control signal flat, not every such curve was filed as active; the % refers to the signal ratio; further: potency means the concentration at half of the fitted maximal effect;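 on max response: cells stimulated with 9-cis-retinoic acid as agonist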); settings: HEK293T RXRa-UAS-bla, beta-lactamase ratio, antagonist mode; measured here: W530 green channel, cytotoxicity proxy
# How it was run: (§1)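 Beta-lactamase reporter inhibition, read as CCF4 fluorescence ratio (ex 405, em 460/530 nm) after 2 h at RT. HEK293T UAS-bla cells, 2500/well, were stimulated with 9-cis-RA at 500 or 100 nM final alongside test compound for 18 h at 37 C.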
# [2] = molecular target: Retinoic acid receptor RXR-alpha (Homo sapiens) (UniProt P19793); experiment: as above; settings: HEK293T RXRa-UAS-bla, beta-lactamase ratio, antagonist mode
# How it was run: as §1
# [3] = molecular target: Voltage-gated inwardly rectifying potassium channel KCNH2 (Homo sapiens) (UniProt Q12809); experiment: qHTS Assay for Small Molecule Inhibitors of the Human hERG Channel Activity (AID 588834);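 further: lower thallium flux fluorescence means stronger hERG block; nearly all actives have a fitted effect of over 50% in size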; further: potency means the concentration at half of the fitted maximal effect
# How it was run: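 Kinetic FDSS fluorescence; U2OS + hERG BacMam (~100 virus particles/cell); FluxOR Tl+ flux; ~10 min cpd; AC50 (Hill).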
# [4] = S16 Schwann cell viability assay (CellTiter-Glo assay) (AID 624031); further: nearly all actives have a fitted effect of over 70% in size; further: potency means the concentration at half of the fitted maximal effect
# How it was run: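 Following overnight culture in 10% FBS DMEM, parental S16 rat Schwann cells are dosed for 24 h at 37 °C. Viability is read as CellTiter-Glo luminescence and expressed as % activity relative to DMSO (0%) and no-cell wells.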
# [5] = S16 Schwann cell PMP22 intronic element firefly luciferase assay (AID 624032); further: nearly all actives have a fitted effect of over 30% in size; further: potency means the concentration at half of the fitted maximal effect
# How it was run: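 Rat S16 Schwann cells stably carrying firefly luciferase driven by a PMP22 intronic element, in 10% FBS, treated 24 h at 37 C. ONE-Glo luminescence normalized to PTC124 control and DMSO (0%); curves classed by r2, magnitude and activity.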
# [6] = molecular target: Vitamin D3 receptor (Homo sapiens) (UniProt P11473); experiment: qHTS assay for small molecule agonists of vitamin D receptor signaling (AID 588543; calls by dose curve)
# How it was run: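 Agonist-mode beta-lactamase reporter: HEK293T VDR-UAS-bla cells in charcoal-stripped 2% FBS, compound series 16 h 37 C, CCF4 2 h RT. EC50 from Hill fit, scaled against DMSO and 50 nM calcitriol control.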
# [7] = molecular target: Thyroid hormone receptor beta (Homo sapiens) (UniProt P10828); experiment: qHTS assay for small molecule agonists of thyroid hormone receptor beta signaling (AID 588545; calls by dose curve)
# How it was run: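 Agonist-mode beta-lactamase reporter assay, HEK 293 cells, 2% charcoal/dextran FBS; cells plated 4 hrs, compound 18 hrs at 37 C, CCF4 2 hrs RT. Normalized to 10 nM T3 (100%) and DMSO (0%); Hill fit gives EC50, efficacy.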
# [8] = qHTS assay for small molecule agonists of the antioxidant response element (ARE) signaling pathway (AID 651741; active means well fitted activation curve with a large enough effect in the signal ratio; the % refers to the signal ratio; further: potency means the concentration at half of the fitted maximal effect)
# How it was run: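 HepG2 ARE-bla cells plated at 2,000 cells/well and incubated 5 h at 37 C/5% CO2 received 23 nL compound in DMSO. After 16 h at 37 C, LiveBLAzer B/G FRET substrate was applied for 2 h at room temperature and fluorescence read.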
# [9] = molecular target: Luciferin 4-monooxygenase (Photinus pyralis) (UniProt P08659); experiment: Biochemical firefly luciferase enzyme assay for NPC (AID 624030);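 further: purified P. pyralis luciferase at 10 nM with luciferin and ATP substrate; series mostly up to about 59 µM; nearly all actives have a fitted effect of over 70% in size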
# How it was run: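 Purified P. pyralis luciferase at 10 nM in 50 mM Tris Acetate (final), luminescence read within 5 minutes of enzyme addition to compounds. Activity normalised to PTC124 versus DMSO; concentration-response curves classed by r2, magnitude and activity.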
# Luciferin 4-monooxygenase (Photinus pyralis), sequence (P08659 whole entry, looked up): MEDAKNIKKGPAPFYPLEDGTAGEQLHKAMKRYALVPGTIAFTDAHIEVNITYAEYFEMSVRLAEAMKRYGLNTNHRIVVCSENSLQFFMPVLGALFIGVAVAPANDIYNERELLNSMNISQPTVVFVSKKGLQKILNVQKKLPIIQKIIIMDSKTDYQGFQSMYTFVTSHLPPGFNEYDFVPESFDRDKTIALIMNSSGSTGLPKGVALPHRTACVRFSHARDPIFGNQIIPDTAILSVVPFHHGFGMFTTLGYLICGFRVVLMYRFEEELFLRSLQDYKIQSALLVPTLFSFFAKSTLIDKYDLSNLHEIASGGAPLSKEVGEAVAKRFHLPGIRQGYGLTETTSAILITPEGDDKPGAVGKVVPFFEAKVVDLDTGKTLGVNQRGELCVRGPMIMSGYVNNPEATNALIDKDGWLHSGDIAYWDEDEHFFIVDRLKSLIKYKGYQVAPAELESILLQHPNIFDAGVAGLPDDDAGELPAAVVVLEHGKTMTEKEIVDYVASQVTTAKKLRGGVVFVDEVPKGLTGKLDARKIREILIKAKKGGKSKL
# Voltage-gated inwardly rectifying potassium channel KCNH2 (Homo sapiens), sequence (Q12809 whole entry, looked up): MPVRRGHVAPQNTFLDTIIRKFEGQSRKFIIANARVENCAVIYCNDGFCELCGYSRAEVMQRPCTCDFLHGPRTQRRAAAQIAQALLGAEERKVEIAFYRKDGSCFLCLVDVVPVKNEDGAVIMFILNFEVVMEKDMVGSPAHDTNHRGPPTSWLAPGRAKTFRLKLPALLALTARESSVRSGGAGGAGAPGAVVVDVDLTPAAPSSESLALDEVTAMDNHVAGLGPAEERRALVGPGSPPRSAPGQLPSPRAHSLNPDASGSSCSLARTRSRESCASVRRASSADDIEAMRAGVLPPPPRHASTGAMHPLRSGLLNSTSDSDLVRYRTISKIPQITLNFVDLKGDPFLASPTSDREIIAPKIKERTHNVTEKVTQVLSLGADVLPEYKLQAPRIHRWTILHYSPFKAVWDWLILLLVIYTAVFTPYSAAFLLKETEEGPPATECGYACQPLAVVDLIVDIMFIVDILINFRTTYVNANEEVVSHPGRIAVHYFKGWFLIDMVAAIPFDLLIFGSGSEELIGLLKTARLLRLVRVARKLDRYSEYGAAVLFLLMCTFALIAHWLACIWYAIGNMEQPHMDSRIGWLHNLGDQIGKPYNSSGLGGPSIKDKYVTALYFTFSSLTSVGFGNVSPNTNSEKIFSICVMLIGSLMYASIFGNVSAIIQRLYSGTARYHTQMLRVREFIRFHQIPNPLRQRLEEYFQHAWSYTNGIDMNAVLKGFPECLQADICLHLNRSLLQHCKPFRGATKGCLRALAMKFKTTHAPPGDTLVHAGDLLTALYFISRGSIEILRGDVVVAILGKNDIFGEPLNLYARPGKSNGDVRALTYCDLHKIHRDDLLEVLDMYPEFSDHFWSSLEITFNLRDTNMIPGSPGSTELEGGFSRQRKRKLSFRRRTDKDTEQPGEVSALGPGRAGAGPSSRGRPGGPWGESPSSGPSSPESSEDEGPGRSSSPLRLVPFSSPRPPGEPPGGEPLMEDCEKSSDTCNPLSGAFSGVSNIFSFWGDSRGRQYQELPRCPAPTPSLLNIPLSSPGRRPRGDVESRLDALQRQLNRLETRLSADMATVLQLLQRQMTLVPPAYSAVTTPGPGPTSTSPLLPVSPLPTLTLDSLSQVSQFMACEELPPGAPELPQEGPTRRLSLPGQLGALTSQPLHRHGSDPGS
# Vitamin D3 receptor (Homo sapiens), sequence (P11473 whole entry, looked up): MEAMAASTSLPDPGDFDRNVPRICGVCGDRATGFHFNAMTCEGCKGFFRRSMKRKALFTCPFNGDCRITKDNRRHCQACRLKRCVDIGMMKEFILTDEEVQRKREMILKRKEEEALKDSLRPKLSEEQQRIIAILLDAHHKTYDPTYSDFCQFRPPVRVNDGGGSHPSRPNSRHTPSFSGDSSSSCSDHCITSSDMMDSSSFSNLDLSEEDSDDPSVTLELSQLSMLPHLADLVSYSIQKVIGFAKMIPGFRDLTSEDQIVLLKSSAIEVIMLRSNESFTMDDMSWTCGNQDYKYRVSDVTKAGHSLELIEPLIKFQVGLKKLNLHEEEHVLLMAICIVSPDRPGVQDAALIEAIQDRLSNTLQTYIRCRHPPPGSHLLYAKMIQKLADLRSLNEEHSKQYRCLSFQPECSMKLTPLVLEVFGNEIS
# Thyroid hormone receptor beta (Homo sapiens), sequence (P10828 whole entry, looked up): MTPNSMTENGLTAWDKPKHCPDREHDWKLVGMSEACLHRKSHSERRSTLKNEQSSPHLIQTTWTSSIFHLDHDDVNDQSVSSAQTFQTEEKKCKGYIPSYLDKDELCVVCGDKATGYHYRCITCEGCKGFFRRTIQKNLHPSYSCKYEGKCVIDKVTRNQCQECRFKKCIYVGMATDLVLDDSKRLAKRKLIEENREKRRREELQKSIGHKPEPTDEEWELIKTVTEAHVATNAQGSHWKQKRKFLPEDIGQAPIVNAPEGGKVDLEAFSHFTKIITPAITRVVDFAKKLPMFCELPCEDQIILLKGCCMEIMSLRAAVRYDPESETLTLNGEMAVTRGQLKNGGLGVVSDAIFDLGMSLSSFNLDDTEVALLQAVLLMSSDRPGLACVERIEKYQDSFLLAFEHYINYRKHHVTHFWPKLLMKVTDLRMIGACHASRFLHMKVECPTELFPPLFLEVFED
# Retinoic acid receptor RXR-alpha (Homo sapiens), sequence (P19793 whole entry, looked up): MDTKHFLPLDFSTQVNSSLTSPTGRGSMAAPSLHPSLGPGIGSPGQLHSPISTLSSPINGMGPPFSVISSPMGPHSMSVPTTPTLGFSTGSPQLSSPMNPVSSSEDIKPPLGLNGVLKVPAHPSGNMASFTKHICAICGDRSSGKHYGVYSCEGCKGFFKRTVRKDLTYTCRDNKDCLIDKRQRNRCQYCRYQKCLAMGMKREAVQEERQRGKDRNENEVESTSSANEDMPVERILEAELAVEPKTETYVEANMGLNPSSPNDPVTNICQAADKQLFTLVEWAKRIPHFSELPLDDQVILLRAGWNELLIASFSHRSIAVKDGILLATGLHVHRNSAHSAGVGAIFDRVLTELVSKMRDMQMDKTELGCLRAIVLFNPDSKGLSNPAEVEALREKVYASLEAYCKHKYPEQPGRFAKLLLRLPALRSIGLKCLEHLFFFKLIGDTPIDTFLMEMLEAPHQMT
smiles,measurement,setting,value
C[CH2][Hg][S]c1ccccc1C(=O)O,max response,[1],-29.7%
same,Potency,[2],2.24 µM (active)
same,Potency,[3],inactive
same,Potency,[4],1.28 µM (active)
same,Potency,[5],0.721 µM (active)
CC1(C)S[C@@H]2[C@H](N)C(=O)N2[C@H]1C(=O)O,Potency,[3],inactive
CC(C)Nc1ccc(Nc2ccccc2)cc1,outcome,[6],inactive
same,outcome,[7],inactive
same,Potency,[8],47.3 µM (active)
CN(C)[C@H](Cc1ccccc1)c1ccccc1,Potency,[3],inactive
CCOC(=O)/C=C(C)/C=C/C[C@@H](C)CCCC(C)C,Potency,[3],inactive
C[C@]12CC[C@H]3[C@@H](CCC4=C(O)C(=O)CC[C@@H]43)[C@@H]1CC[C@@H]2OC(=O)CCC1CCCC1,Potency,[3],inactive
COc1cc2c(cc1OC)[C@@]13CCN4CC5=CCO[C@H]6CC(=O)N2[C@H]1[C@H]6[C@H]5C[C@H]43,Potency,[3],inactive
Cc1ccccc1-n1c(CF)nc2ccc(N)cc2c1=O,Potency,[3],inactive
CC(C)(O)[C@@H]1[C@H]2OC(=O)[C@@H]1[C@]1(O)C[C@H]3O[C@]34C(=O)O[C@H]2[C@]14C,Potency,[3],inactive
Cc1cccc(C(C)c2cnc[nH]2)c1C (stereo unspecified),Potency,[3],inactive
CCCCC[C@@H](O)C1C(=O)OC(C)[C@H](O)/C=C/C=C/C=C/C=C/C=C(\C)C(O)C(O)C(O)C[C@H](O)C[C@H](O)C[C@H](O)C[C@H](O)C[C@@H]1O (stereo partly specified),Potency,[3],inactive
CCC1(c2ccccc2)C(=O)NC(=O)N(C)C1=O (stereo unspecified),Potency,[3],inactive
same,Potency,[9],inactive
same,Potency,[4],inactive
same,Potency,[5],inactive
N#CC(C#N)=Cc1cc(O)c(O)c(O)c1,Potency,[3],inactive
C#CCN1CC(=O)N(COC(=O)C2C(C=C(C)C)C2(C)C)C1=O (stereo unspecified),Potency,[3],inactive
NCC[C@H](O)C(=O)N[C@@H]1C[C@H](N)[C@@H](O[C@H]2O[C@H](CN)[C@@H](O)[C@H](O)[C@H]2N)[C@H](O[C@@H]2O[C@H](CO)[C@@H](O)[C@H]2O)[C@H]1O,Potency,[3],inactive
C[C@]12CC[C@H](OS(=O)(=O)O)CC1=CC[C@@H]1[C@@H]2CC[C@]2(C)C(=O)CC[C@@H]12,Potency,[3],inactive
Clc1ccc(C(Cn2ccnc2)OCc2csc3c(Cl)cccc23)c(Cl)c1 (stereo unspecified),Potency,[3],3.98 µM (active)
CC(=O)Oc1ccc2c3c1O[C@H]1[C@@H](OC(C)=O)C=C[C@H]4[C@@H](C2)N(C)CC[C@@]341,Potency,[3],inactive
CO[C@H]1[C@@H](O)C[C@H](O[C@H]2[C@@H](O)C[C@H](O[C@H]3[C@@H](O)C[C@H](O[C@H]4CC[C@@]5(C)[C@H](CC[C@@H]6[C@@H]5C[C@@H](O)[C@]5(C)[C@@H](C7=CC(=O)OC7)CC[C@]65O)C4)O[C@@H]3C)O[C@@H]2C)O[C@@H]1C,Potency,[3],inactive
C[C@H]1CC[C@]2(NC1)O[C@H]1C[C@H]3[C@@H]4CC[C@H]5C[C@@H](O[C@@H]6O[C@H](CO)[C@H](O[C@@H]7O[C@H](CO)[C@@H](O)[C@H](O[C@@H]8OC[C@@H](O)[C@H](O)[C@H]8O)[C@H]7O[C@@H]7O[C@H](CO)[C@@H](O)[C@H](O)[C@H]7O)[C@H](O)[C@H]6O)CC[C@]5(C)[C@H]4CC[C@]3(C)[C@H]1[C@@H]2C,Potency,[3],15.8 µM (active)
CCNC1(c2cccs2)CCCCC1=O (stereo unspecified),Potency,[3],inactive
OC[C@@H](O)[C@H]1O[C@@H]2O[C@H](C(Cl)(Cl)Cl)O[C@@H]2[C@H]1O,Potency,[3],inactive
CC(C)CCC(=O)O[C@H]1CC[C@H]2[C@@H]3CCC4=CC(=O)CC[C@]4(C)[C@H]3CC[C@]12C,Potency,[3],25.1 µM (active)
S=C(S)N1CCNCC1,Potency,[3],inactive
same,Potency,[9],inactive
same,Potency,[4],inactive
same,Potency,[5],inactive
CC1(C)[C@H](C=C(Cl)Cl)[C@H]1C(=O)OCc1c(F)c(F)cc(F)c1F,Potency,[3],inactive
CCN(CC)C(=O)N[C@H]1C[C@@H]2c3cccc4[nH]cc(c34)C[C@H]2N(C)C1,Potency,[3],inactive
CC(=O)OO,Potency,[3],inactive
same,Potency,[9],inactive
same,Potency,[4],inactive
same,Potency,[5],inactive
[2H]C([2H])([2H])[C@H](N)Cc1ccccc1,Potency,[3],inactive
CCNCC(O)c1cccc(O)c1 (stereo unspecified),Potency,[3],inactive
CC(Cc1ccccc1)NC=O (stereo unspecified),Potency,[3],inactive
same,Potency,[9],inactive
same,Potency,[4],inactive
same,Potency,[5],inactive
CN(C)CCCCCCN(C)C (tested in a mixture with another compound),Potency,[3],inactive
[S]=[Sb](=[S])[S][Sb](=[S])=[S],Potency,[3],inactive
[H+].[H+].[Hg+2].[O-]B([O-])[O-].[c-]1ccccc1,Potency,[3],10 µM (active)
CC(=O)O[C@H]1C[C@H](O[C@H]2[C@@H](O)C[C@H](O[C@H]3[C@@H](O)C[C@H](O[C@H]4CC[C@@]5(C)[C@H](CC[C@@H]6[C@@H]5C[C@@H](O)[C@]5(C)[C@@H](C7=CC(=O)OC7)CC[C@]65O)C4)O[C@@H]3C)O[C@@H]2C)O[C@H](C)[C@H]1O[C@@H]1O[C@H](CO)[C@@H](O)[C@H](O)[C@H]1O,Potency,[3],inactive
CCN(CC)C(=O)/C(Cl)=C(\C)OP(=O)(OC)OC,Potency,[3],inactive
same,Potency,[9],inactive
same,Potency,[4],inactive
CN[C@H]1C[C@@H](N)[C@H](O)[C@@H](O[C@@H]2O[C@H](CO)[C@H](O)[C@@H]3OC4(O[C@H]23)O[C@H](C(N)CO)[C@H](O)[C@H](O)[C@H]4O)[C@@H]1O (stereo partly specified),Potency,[3],inactive
C=CC[C@]1(O)CC[C@H]2[C@@H]3CCC4=CCCC[C@@H]4[C@H]3CC[C@@]21C,Potency,[3],inactive
C=CCC1(C(C)CCC)C(=O)N=C(S)NC1=O (stereo unspecified),Potency,[3],inactive
same,Potency,[9],inactive
same,Potency,[4],inactive
same,Potency,[5],inactive
NCC(O)c1cccc(O)c1 (stereo unspecified),Potency,[3],inactive
same,Potency,[9],inactive
same,Potency,[4],inactive
same,Potency,[5],inactive
CC(C)CC(NP(=O)(O)O[C@@H]1O[C@@H](C)[C@H](O)[C@@H](O)[C@H]1O)C(=O)NC(Cc1c[nH]c2ccccc12)C(=O)O (stereo partly specified),Potency,[3],inactive
